According to PubChem BioAssay (EPA / NIEHS):
Inconclusive results are not listed. Activity calls are given as the source filed them. How the source made its calls, unless noted: active means hit-call score of the fitted dose curve at least 0.9, where 1 is the maximum; inactive means score below 0.9.

Experiments:
[1] = ATG_CRE_CIS: Attagene CIS-FACTORIAL HepG2 Assay for human cAMP Responsive Element (CRE) binding protein 3 (AID 2282926); conditions: HepG2 CRE cis-reporter, Attagene multiplexed mRNA; actives raise or lower the signal
Summary of the method: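 HepG2 cells transiently transfected with cis-element-driven multiple reporter transcription units; CRE reporter mRNA measured 24 h after dosing by RT-PCR, 6-FAM labelling, HpaI digestion and capillary electrophoresis. Bidirectional fit versus DMSO baseline.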

[2] = target: Hepatocyte nuclear factor 3-beta (Homo sapiens) (UniProt Q9Y261); test: ATG_FoxA2_CIS: Attagene CIS-FACTORIAL HepG2 Assay for human Forkhead box A2 (FOXA2) (AID 2282942); conditions: HepG2 cis-reporter transcription factor activity, 24 h; actives raise or lower the signal
Summary of the method: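 In transiently transfected human HepG2 cells, promoter-driven reporter mRNA levels after 24 h chemical exposure are determined via RT-PCR with capillary electrophoresis. DMSO serves as baseline for bidirectional fitting.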

[3] = ATG_M_32_CIS: Attagene CIS-FACTORIAL HepG2 Assay for M32 Transcription Factor (Internal Marker) (AID 2282949); conditions: HepG2 Attagene cis-factorial M32 reporter, mRNA; actives raise or lower the signal;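 further: background control marker of the multiplexed CIS panel rather than a real target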
Summary of the method: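 Fluorescent capillary electrophoresis peaks of HpaI-digested, FAM-labelled RT-PCR reporter products give the signal. Source: transiently transfected human liver HepG2 cells, 24 h after chemical dosing; bidirectional fitting against DMSO.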

[4] = target: Hypoxia-inducible factor 1-alpha (Homo sapiens) (UniProt Q16665); test: ATG_HIF1a_CIS: Attagene CIS-FACTORIAL HepG2 Assay for human Hypoxia Inducible Factor 1 (HIF1A) (AID 2282951); conditions: HepG2 Attagene cis-factorial HIF1a reporter transcription; actives raise or lower the signal
Summary of the method: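 In this multiplexed cell assay, HepG2 cells bearing transfected cis reporters are dosed for 24 h and reporter mRNA is read by RT-PCR plus capillary electrophoresis; signal increases and decreases are both scored against DMSO.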

[5] = target: Hepatocyte nuclear factor 6 (Homo sapiens) (UniProt Q9UBC0); test: ATG_HNF6_CIS: Attagene CIS-FACTORIAL HepG2 Assay for human Hepatocyte Nuclear Factor 6 (HNF6) (AID 2282952); conditions: HepG2 Attagene cis-factorial HNF6 reporter transcription; actives raise or lower the signal
Summary of the method: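 HepG2 cells transiently transfected with cis-element-driven multiplexed reporter units measuring endogenous transcription factor activity. After 24 h exposure, reporter mRNA quantified by RT-PCR, FAM-labelled fragments and capillary electrophoresis; bidirectional fitting versus DMSO.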

[6] = target: Heat shock factor protein 1 (Homo sapiens) (UniProt Q00613); test: ATG_HSE_CIS: Attagene CIS-FACTORIAL HepG2 Assay for human Heat Shock Transcription Factor 1 (HSE) (AID 2282953); conditions: HepG2 HSE cis-reporter, Attagene RNA transcription; actives raise or lower the signal
Summary of the method: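 HepG2 cells transfected with cis-promoter reporter units sensing endogenous transcription factor activity; reporter mRNA quantified 24 h post-dose by RT-PCR and capillary electrophoresis of 6-FAM-labelled products. Bidirectional fitting against DMSO.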

[7] = ATG_RORE_CIS: Attagene CIS-FACTORIAL HepG2 Assay for human RAR-related Orphan Receptor Element (RORE) (AID 2282959); conditions: HepG2 Attagene cis-factorial RORE reporter, mRNA; actives raise or lower the signal
Summary of the method: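 Fluorescence intensity of reporter-specific cDNA fragments, separated by capillary electrophoresis, gives the signal. Source: HepG2 liver cells transiently transfected with cis-element reporters and exposed 24 h; DMSO-normalized bidirectional fit.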

[8] = ATG_TAL_CIS: Attagene CIS-FACTORIAL HepG2 Assay for human TAL Basal Promoter (AID 2282966); conditions: HepG2 Attagene cis-factorial TAL promoter reporter; actives raise or lower the signal;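 further: background control endpoint measuring basal TAL promoter reporter mRNA not a specific factor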
Summary of the method: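 HepG2 cells transiently transfected with multiplexed cis-promoter reporter units, dosed 24 h. Reporter mRNA quantified by RT-PCR, 6-FAM labelling, HpaI digestion and capillary electrophoresis; TAL basal promoter serves as background control, fitted bidirectionally versus DMSO.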

[9] = ATG_TGFb_CIS: Attagene CIS-FACTORIAL HepG2 Assay for human Transforming Growth Factor (TGF) (AID 2282967); conditions: HepG2 Attagene CIS TGFb reporter, mRNA transcription; actives raise or lower the signal
Summary of the method: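 HepG2 cells transiently transfected with cis-promoter-driven multiple reporter units measure endogenous TF activity; reporter mRNA quantified at 24 h by RT-PCR, FAM labeling, HpaI digestion and capillary electrophoresis. Bidirectional fit vs DMSO.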

[10] = target: X-box-binding protein 1 (Homo sapiens) (UniProt P17861); test: ATG_Xbp1_CIS: Attagene CIS-FACTORIAL HepG2 Assay for human X-box Binding Protein 1 (XBP1) (AID 2282972); conditions: HepG2 XBP1 cis-element reporter, Attagene multiplex; actives raise or lower the signal
Summary of the method: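 HepG2 cells transiently transfected with cis-regulated multiple reporter transcription units; endogenous transcription factor activity measured 24 hours after chemical dosing. Reporter mRNA quantified by RT-PCR, 6-FAM primer extension, HpaI digestion and capillary electrophoresis; bidirectional fitting versus DMSO.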

[11] = ATG_M_32_TRANS: Attagene TRANS-FACTORIAL HepG2 Assay for M32 Transcription Factor (Internal Marker) (AID 2282984; active means hit-call score of the fitted dose curve at least 0.9, where 1 is the maximum;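 further: transcript level of a background control reporter unit measured by RT-PCR and capillary electrophoresis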); conditions: HepG2 Attagene TRANS M32 internal marker reporter
Summary of the method: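 Human hepatoma HepG2, transient MRTU transfection, 24 h treatment. RNA → RT-PCR → fluorescent primer extension → HpaI digest (2 h, 37 C) → CE. Positive-direction fit vs DMSO.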

[12] = target: Transcriptional activator Myb (Homo sapiens) (UniProt P10242); test: ATG_Myb_CIS: Attagene CIS-FACTORIAL HepG2 Assay for human Myeloblastosis (Myb) Proto-Oncogene Transcription Factor (AID 2282986); conditions: HepG2 Attagene CIS-FACTORIAL Myb reporter transcription; actives raise or lower the signal
Summary of the method: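 Fluorescence signals from capillary electrophoresis of RT-PCR-amplified reporter cDNA give the read-out. Cells: HepG2 transfected with multiple cis-regulated reporter units. Exposure lasts 24 hours; DMSO defines baseline for gain or loss of signal.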

[13] = target: Nuclear respiratory factor 1 (Homo sapiens) (UniProt Q16656); test: ATG_NRF1_CIS: Attagene CIS-FACTORIAL HepG2 Assay for human Nuclear Respiratory Factor 1 (NRF1) Orphan Gene (AID 2282987); conditions: HepG2 NRF1 cis-element reporter, Attagene multiplex; actives raise or lower the signal
Summary of the method: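 Transcriptional reporter readout, one component of a 52-endpoint multiplexed HepG2 panel. Exposure 24 h; mRNA detected via RT-PCR and fluorescent capillary electrophoresis; fitting in both directions against DMSO.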

[14] = ATG_NFI_CIS: Attagene CIS-FACTORIAL HepG2 Assay for human Nuclear Factor I (NFI) (AID 2282989); conditions: HepG2 cis-regulatory reporter, NFI response element transcription; actives raise or lower the signal
Summary of the method: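 Endogenous TF activity in HepG2 cells transiently transfected with cis-element-driven multiplexed reporter units, read 24 h after dosing. Reporter mRNA quantified by RT-PCR, 6-FAM labelling, HpaI digestion and capillary electrophoresis; bidirectional fit versus DMSO.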

[15] = target: Myc proto-oncogene protein (Homo sapiens) (UniProt P01106); test: ATG_Myc_CIS: Attagene CIS-FACTORIAL HepG2 Assay for human Myelocytomatosis (Myc) Proto-Oncogene Transcription Factor (AID 2282990); conditions: HepG2, Attagene cis-reporter transcription factor activity; actives raise or lower the signal
Summary of the method: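 HepG2 cells transiently transfected with multiple cis-promoter-driven reporter transcription units, so endogenous TF activity is read. After 24 h compound exposure, reporter mRNA was quantified by RT-PCR, 6-FAM labelling, HpaI digestion and capillary electrophoresis; bidirectional fit versus DMSO.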

[16] = target: Cellular tumor antigen p53 (Homo sapiens) (UniProt P04637); test: ATG_p53_CIS: Attagene CIS-FACTORIAL HepG2 Assay for human p53 Transcription Factor (AID 2282994); conditions: HepG2 p53 cis-element reporter, Attagene mRNA; actives raise or lower the signal
Summary of the method: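 HepG2 cells transiently transfected with multiplexed cis-regulated reporter transcription units read endogenous TF activity. After 24 h compound exposure, reporter mRNA was quantified by RT-PCR, fluorescent labelling, HpaI digestion and capillary electrophoresis; bidirectional fits versus DMSO baseline.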

[17] = ATG_NF_kB_CIS: Attagene CIS-FACTORIAL HepG2 Assay for human Nuclear Factor Kappa B (NF-kB) (AID 2282991); conditions: HepG2 Attagene cis-factorial NF-kB reporter mRNA; actives raise or lower the signal
Summary of the method: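 HepG2, transient multi-reporter transfection, cis promoter elements (endogenous TFs). 24 h exposure. Total RNA → RT → PCR → 6-FAM label → HpaI → CE. Gain/loss vs DMSO.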

[18] = target: Nuclear receptor subfamily 1 group I member 2 (Homo sapiens) (UniProt O75469); test: ATG_PXR_TRANS: Attagene TRANS-FACTORIAL HepG2 Assay for human Pregnane X Receptor (PXR) (AID 2283008; active means hit-call score of the fitted dose curve at least 0.9, where 1 is the maximum)
Summary of the method: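 HepG2 cells transiently transfected with multiple reporter units, here a PXR-GAL4 chimera driving a GAL4-UAS reporter; 24 h compound exposure. Reporter mRNA measured by RT-PCR, FAM labelling and capillary electrophoresis; gain of signal fitted against DMSO baseline.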

[19] = ATG_XTT_Cytotoxicity: Cytotoxicity Assessment in the Attagene TRANS-FACTORIAL HepG2 Assay (AID 2283584; active means hit-call score of the fitted dose curve at least 0.9, where 1 is the maximum)
Summary of the method: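 HepG2 cells transiently transfected with GAL4-UAS multiple reporter units, dosed 24 h; cytotoxicity read by XTT as loss of signal versus DMSO baseline.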

[20] = ATG_NRF2_ARE_CIS: Attagene CIS-FACTORIAL HepG2 Assay for human Nuclear Factor Erythroid 2 Related Factor 2 (NFR2) response to Antioxidant Response Elements (ARE) (AID 2282992); conditions: HepG2 Attagene ARE/NRF2 reporter, transcription factor activity; actives raise or lower the signal;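 on AC50: reporter mRNA level measured by RT-PCR and capillary electrophoresis fluorescence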
Summary of the method: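 HepG2 cells transiently transfected with multiplexed cis-regulated reporter transcription units measure endogenous transcription factor activity. Reporter mRNA at 24 h is quantified by RT-PCR, fluorescent labelling and capillary electrophoresis, with bidirectional fitting relative to DMSO.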

Measured: AC50

Chain of X-box-binding protein 1 (Homo sapiens) (P17861 whole entry, looked up): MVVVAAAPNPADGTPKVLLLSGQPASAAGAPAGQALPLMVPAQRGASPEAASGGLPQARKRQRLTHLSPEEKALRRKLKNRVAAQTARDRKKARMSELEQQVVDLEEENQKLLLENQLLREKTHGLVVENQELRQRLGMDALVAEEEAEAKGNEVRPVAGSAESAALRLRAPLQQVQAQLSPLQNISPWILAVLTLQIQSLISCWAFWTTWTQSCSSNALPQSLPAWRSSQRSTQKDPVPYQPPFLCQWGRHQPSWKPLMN
Chain of Hepatocyte nuclear factor 3-beta (Homo sapiens) (Q9Y261 whole entry, looked up): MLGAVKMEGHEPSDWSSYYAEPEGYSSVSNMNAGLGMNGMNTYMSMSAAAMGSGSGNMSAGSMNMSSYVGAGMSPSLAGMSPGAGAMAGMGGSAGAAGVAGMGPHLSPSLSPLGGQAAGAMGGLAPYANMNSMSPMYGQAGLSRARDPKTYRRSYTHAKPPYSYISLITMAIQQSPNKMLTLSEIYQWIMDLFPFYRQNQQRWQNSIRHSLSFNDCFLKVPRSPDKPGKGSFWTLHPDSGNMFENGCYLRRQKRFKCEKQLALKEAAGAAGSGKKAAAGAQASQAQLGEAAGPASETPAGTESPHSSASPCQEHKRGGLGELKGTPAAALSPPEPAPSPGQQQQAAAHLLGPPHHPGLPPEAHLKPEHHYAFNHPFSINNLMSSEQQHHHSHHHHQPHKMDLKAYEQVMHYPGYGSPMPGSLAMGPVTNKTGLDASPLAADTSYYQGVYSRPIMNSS
Chain of Cellular tumor antigen p53 (Homo sapiens) (P04637 whole entry, looked up): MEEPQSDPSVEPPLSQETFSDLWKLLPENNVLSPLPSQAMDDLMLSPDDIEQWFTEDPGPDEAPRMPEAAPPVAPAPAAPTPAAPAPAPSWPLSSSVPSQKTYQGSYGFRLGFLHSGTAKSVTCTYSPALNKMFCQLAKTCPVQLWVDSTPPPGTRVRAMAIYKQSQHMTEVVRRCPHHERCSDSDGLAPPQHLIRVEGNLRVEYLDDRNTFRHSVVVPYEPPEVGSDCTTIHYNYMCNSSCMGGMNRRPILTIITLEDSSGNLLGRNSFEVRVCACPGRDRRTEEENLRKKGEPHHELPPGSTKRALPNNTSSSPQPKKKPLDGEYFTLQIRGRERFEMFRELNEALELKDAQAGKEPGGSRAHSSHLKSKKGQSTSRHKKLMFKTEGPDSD
Chain of Heat shock factor protein 1 (Homo sapiens) (Q00613 whole entry, looked up): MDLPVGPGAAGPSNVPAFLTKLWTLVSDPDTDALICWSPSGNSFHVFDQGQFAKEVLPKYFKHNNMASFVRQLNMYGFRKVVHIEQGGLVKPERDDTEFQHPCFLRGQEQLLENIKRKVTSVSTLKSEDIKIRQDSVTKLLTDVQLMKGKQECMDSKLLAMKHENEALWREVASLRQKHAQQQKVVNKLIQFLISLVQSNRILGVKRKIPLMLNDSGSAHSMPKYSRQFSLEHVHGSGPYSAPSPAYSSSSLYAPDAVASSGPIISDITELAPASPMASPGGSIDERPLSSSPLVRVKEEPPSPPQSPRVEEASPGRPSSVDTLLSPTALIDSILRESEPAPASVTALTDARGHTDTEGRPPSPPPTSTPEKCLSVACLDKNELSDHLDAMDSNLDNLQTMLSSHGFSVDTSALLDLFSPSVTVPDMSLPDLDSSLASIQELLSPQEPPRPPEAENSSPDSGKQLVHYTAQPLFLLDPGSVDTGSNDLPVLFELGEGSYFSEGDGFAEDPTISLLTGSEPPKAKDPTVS
Chain of Nuclear respiratory factor 1 (Homo sapiens) (Q16656 whole entry, looked up): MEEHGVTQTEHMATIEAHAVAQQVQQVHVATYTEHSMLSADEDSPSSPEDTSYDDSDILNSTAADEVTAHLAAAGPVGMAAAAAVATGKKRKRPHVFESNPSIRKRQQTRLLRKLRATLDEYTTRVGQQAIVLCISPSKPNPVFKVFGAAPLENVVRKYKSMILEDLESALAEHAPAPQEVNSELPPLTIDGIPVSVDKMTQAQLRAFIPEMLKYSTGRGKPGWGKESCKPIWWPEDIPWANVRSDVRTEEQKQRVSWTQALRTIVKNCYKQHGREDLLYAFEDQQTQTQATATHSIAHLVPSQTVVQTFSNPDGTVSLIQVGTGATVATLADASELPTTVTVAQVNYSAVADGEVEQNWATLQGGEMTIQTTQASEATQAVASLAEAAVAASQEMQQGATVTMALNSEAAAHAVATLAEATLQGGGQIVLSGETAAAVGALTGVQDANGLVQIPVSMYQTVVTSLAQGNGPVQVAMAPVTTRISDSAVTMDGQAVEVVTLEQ
Chain of Myc proto-oncogene protein (Homo sapiens) (P01106 whole entry, looked up): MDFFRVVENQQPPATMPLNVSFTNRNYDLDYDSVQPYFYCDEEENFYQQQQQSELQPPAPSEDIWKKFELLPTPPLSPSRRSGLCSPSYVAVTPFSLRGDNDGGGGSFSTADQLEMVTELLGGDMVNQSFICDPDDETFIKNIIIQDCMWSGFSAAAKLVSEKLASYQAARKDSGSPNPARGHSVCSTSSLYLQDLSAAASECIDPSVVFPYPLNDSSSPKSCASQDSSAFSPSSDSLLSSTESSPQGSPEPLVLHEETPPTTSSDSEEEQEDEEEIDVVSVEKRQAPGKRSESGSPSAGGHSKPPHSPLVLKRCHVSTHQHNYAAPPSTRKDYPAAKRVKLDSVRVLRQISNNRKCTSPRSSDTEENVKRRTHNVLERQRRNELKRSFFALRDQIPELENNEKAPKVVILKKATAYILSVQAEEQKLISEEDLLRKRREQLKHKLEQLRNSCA
Chain of Transcriptional activator Myb (Homo sapiens) (P10242 whole entry, looked up): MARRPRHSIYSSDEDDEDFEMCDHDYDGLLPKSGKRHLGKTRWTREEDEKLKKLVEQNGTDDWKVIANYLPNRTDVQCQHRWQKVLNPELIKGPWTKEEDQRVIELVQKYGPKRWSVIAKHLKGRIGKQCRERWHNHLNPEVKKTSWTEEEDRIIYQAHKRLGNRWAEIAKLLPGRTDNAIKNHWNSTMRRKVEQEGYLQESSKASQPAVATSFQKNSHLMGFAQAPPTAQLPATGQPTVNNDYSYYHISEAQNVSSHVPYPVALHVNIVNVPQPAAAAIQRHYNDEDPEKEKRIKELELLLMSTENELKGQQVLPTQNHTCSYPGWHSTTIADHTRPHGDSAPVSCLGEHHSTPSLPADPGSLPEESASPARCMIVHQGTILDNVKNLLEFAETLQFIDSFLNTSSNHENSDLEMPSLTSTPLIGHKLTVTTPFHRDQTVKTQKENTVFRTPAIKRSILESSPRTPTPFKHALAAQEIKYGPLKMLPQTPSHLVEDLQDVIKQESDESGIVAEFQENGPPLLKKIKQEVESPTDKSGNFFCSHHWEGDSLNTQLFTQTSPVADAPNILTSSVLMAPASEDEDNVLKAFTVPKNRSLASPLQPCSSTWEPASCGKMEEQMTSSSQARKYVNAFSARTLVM
Chain of Nuclear receptor subfamily 1 group I member 2 (Homo sapiens) (O75469 whole entry, looked up, the tested form may be a part): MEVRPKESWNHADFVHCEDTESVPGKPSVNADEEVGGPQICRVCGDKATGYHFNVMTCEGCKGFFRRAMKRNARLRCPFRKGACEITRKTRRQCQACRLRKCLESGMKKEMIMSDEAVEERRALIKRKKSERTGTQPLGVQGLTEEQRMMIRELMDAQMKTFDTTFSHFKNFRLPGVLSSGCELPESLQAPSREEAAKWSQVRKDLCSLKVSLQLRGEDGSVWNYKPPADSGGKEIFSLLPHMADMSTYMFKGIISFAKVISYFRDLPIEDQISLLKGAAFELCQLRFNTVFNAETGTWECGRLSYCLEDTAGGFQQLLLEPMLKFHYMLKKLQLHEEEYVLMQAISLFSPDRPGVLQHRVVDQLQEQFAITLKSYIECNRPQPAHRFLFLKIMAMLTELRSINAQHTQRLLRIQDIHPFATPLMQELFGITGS
Chain of Hypoxia-inducible factor 1-alpha (Homo sapiens) (Q16665 whole entry, looked up): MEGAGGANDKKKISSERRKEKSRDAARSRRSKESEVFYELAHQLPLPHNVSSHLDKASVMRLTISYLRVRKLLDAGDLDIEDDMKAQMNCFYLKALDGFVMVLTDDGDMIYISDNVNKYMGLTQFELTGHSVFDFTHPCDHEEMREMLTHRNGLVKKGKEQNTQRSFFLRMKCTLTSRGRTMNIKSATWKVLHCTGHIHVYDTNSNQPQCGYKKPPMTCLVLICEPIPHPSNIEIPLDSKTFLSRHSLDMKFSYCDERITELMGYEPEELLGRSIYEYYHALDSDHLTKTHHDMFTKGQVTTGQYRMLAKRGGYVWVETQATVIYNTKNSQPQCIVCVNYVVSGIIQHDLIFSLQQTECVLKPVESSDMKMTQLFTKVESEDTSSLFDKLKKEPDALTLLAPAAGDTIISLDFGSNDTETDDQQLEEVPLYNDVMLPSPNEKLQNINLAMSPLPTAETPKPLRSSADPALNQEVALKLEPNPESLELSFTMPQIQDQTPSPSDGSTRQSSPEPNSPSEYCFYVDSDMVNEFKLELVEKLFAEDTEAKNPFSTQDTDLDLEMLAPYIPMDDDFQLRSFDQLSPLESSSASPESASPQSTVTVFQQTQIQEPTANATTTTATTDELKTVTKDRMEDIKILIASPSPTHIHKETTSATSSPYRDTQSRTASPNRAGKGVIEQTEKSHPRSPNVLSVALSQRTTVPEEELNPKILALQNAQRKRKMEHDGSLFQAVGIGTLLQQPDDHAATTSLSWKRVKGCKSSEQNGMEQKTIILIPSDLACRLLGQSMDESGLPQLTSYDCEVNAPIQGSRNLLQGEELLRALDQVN
Chain of Hepatocyte nuclear factor 6 (Homo sapiens) (Q9UBC0 whole entry, looked up, the tested form may be a part): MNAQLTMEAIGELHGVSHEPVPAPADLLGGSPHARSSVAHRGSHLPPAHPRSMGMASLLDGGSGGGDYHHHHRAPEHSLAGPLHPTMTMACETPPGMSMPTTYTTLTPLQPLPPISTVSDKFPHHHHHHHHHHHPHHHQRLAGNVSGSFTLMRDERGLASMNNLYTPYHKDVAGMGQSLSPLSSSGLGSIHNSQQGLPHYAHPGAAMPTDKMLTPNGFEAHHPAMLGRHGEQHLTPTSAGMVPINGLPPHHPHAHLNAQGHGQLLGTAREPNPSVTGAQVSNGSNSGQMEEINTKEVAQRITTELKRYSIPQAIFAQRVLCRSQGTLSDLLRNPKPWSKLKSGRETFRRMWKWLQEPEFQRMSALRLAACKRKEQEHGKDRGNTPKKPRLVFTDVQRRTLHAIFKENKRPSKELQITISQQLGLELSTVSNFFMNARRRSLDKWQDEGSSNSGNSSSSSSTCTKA

CC(O)CN(CC(C)O)CC(C)O (stereo not given)
not listed: [17] | [18] | [19] | [20]
inactive: all other assays above

N#CCCCl
not listed: [2] | [3] | [11] | [20]
inactive: all other assays above

CC(=O)/C=C/c1ccccc1
active: [5] 70.9 µM | [6] 156 µM | [20] 33 µM
not listed: [3] | [16] | [19]
inactive: all other assays above

c1cc(OCC2CO2)ccc1Cc1ccc(OCC2CO2)cc1 (stereo not given)
active: [1] 19.6 µM | [5] 45.8 µM | [6] 62.6 µM | [10] 19.8 µM | [15] 22.9 µM | [17] 54.7 µM | [16] 55.3 µM | [18] 20.6 µM
not listed: [2] | [20]
inactive: all other assays above

CCC(Br)(CC)C(=O)NC(N)=O
not listed: [1] | [8] | [11]
inactive: all other assays above

Nc1ccccc1C(=O)Oc1ccc2ccccc2c1
active: [6] 27.7 µM | [9] 12 µM | [12] 162 µM | [13] 139 µM | [14] 85.4 µM | [20] 31.7 µM | [18] 48.6 µM
not listed: [8] | [11] | [17]
inactive: all other assays above

CC1CCC(=O)O1 (stereo not given)
not listed: [3] | [11]
inactive: all other assays above

CN(C)CCC#N
not listed: [8]
inactive: all other assays above

CCCCOP(=O)(O)OCCCC
not listed: [16] | [19]
inactive: all other assays above

CC(C)c1ccc(O)cc1
not listed: [11] | [19] | [20]
inactive: all other assays above

CCOC(=O)C1OC1(C)c1ccccc1 (stereo not given)
not listed: [17]
inactive: all other assays above

O=C(O)C(Br)Br
active: [20] 1.86 µM
not listed: [2] | [11] | [18]
inactive: all other assays above

C[N+](C)=CCl
not listed: [7] | [11] | [16] | [18] | [19] | [20]
inactive: all other assays above

CCCC=NO
not listed: [3] | [8] | [17] | [20]
inactive: all other assays above

N#CC(c1ccccc1)c1ccccc1
active: [20] 77.9 µM | [18] 4.59 µM
not listed: [2] | [11] | [17] | [19]
inactive: all other assays above
